The values below come from PubChem BioAssay (EPA / NIEHS).

For test [1], the target named is mouse Peroxisome Proliferator-activated Receptor gamma (PPARg), Pparg (gene 19016) (UniProt P37238). Description: ATG_mPPARg_XSP1: Attagene TRANS-FACTORIAL Multi-Species (XSP1) HepG2 Assay for mouse Peroxisome Proliferator-activated Receptor gamma (PPARg) (AID 2283802). The essentials: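 HepG2 cells transiently transfected with GAL4-UAS reporter units driven by mouse PPARg–GAL4 chimera; 3 nM 6-alpha-fluorotestosterone present. After 24 h dosing, reporter mRNA quantified by RT-PCR, fluorescent labelling and capillary electrophoresis; gain of signal versus DMSO.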

Test [2] has as its target frog Thyroid hormone Receptor alpha (TRa), thra-a (gene 397942) (UniProt P15204). Description: ATG_frTRa_XSP1: Attagene TRANS-FACTORIAL Multi-Species (XSP1) HepG2 Assay for frog Thyroid hormone Receptor alpha (TRa) (AID 2283804). The method in brief: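 HepG2 cells transiently transfected with frog TRa-GAL4 chimeric reporter units, dosed 24 hr with 3 nM 6-alpha-fluorotestosterone present; reporter mRNA quantified by RT-PCR, fluorescent labelling and capillary electrophoresis, gain of signal versus DMSO.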

The target of test [3] is human Thyroid hormone Receptor alpha (TRa), THRA (gene 7067) (UniProt P10827). Description: ATG_hTRa_XSP1: Attagene TRANS-FACTORIAL Multi-Species (XSP1) HepG2 Assay for human Thyroid hormone Receptor alpha (TRa) (AID 2283805). The essentials:
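HepG2 cells transiently transfected with GAL4-UAS reporter units expressing chimeric NR-Gal4 proteins, dosed 24 hours with 3 nM 6-alpha-fluorotestosterone present. Reporter mRNA measured by RT-PCR and capillary electrophoresis; gain of signal fitted versus DMSO.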

For test [4], the system named is turtle Thyroid Hormone Receptor, alpha (TRa), gene 101949057. Description: ATG_trTRa_XSP1: Attagene TRANS-FACTORIAL Multi-Species (XSP1) HepG2 Assay for turtle Thyroid Hormone Receptor, alpha (TRa) (AID 2283806). The method in brief: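 HepG2 cells transiently transfected with GAL4-UAS reporter units and chimeric receptor-Gal4 constructs, with 3 nM 6-alpha-fluorotestosterone present. Reporter mRNA was quantified 24 h after dosing by RT-PCR, 6-FAM labelling and capillary electrophoresis; gain of signal versus DMSO.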

Test [5] has as its target zebrafish Thyroid Hormone Receptor alpha (TRa), thraa (gene 30670) (UniProt Q98867). Nature of the test: ATG_zfTRa_XSP1: Attagene TRANS-FACTORIAL Multi-Species (XSP1) HepG2 Assay for zebrafish Thyroid Hormone Receptor alpha (TRa) (AID 2283807). The method in brief:
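HepG2 cells transiently transfected with GAL4-UAS reporter units including a zebrafish TRa–Gal4 chimera, dosed 24 h with 3 nM 6-alpha-fluorotestosterone present. Reporter mRNA quantified by RT-PCR and capillary electrophoresis; gain versus DMSO.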

Test [6] has as its target human Thyroid hormone Receptor beta (TRb), THRB (gene 7068) (UniProt P10828). Nature of the test: ATG_hTRb_XSP1: Attagene TRANS-FACTORIAL Multi-Species (XSP1) HepG2 Assay for human Thyroid hormone Receptor beta (TRb) (AID 2283808). The essentials: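 HepG2 cells transiently transfected with reporter units driving GAL4-UAS reporters for chimeric NR-Gal4 proteins; 24 h chemical exposure with 3 nM 6-alpha-fluorotestosterone present. Reporter mRNA quantified by RT-PCR and capillary electrophoresis, gain of signal versus DMSO.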

The target in test [7] is zebrafish Thyroid Hormone Receptor beta (TRb), thrb (gene 30607) (UniProt Q9PVE4). Nature of the test: ATG_zfTRb_XSP1: Attagene TRANS-FACTORIAL Multi-Species (XSP1) HepG2 Assay for zebrafish Thyroid Hormone Receptor beta (TRb) (AID 2283809). The method in brief:
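HepG2 cells transiently transfected with multiplexed GAL4-UAS reporter units expressing chimeric zebrafish TRb–Gal4. Dosed 24 h with 3 nM 6-alpha-fluorotestosterone present; reporter mRNA measured by RT-PCR, HpaI digestion and capillary electrophoresis; gain of signal versus DMSO.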

The nature of test [8]: ATG_XTT_Cytotoxicity_XSP1: Cytotoxicity Assessment in the Attagene TRANS-FACTORIAL Multi-Species (XSP1) HepG2 Assay (AID 2283810). The essentials:
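XTT viability readout taken at 24 hours post-dosing in HepG2 liver cells co-treated with 3 nM 6-alpha-fluorotestosterone. Signal loss relative to DMSO controls reflects cytotoxicity.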

The nature of test [9]: ATG_M_06_XSP2: Attagene TRANS-FACTORIAL Multi-Species (XSP2) HepG2 Assay for M06 Transcription Factor (Internal Marker) (AID 2283811).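 Also: hits are increases in signal above the DMSO baseline.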 The essentials: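 HepG2 cells transiently transfected with GAL4-UAS multiple reporter units, medium containing 3 nM 6-alpha-fluorotestosterone and 1.5 nM norgestrel; reporter mRNA measured 24 hours post-dosing by RT-PCR and capillary electrophoresis. Internal background marker, gain of signal vs DMSO.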

In test [10] the test system is zebrafish Peroxisome Proliferator-activated Receptor gamma (PPARg), gene 557037. Description: ATG_zfPPARg_XSP1: Attagene TRANS-FACTORIAL Multi-Species (XSP1) HepG2 Assay for zebrafish Peroxisome Proliferator-activated Receptor gamma (PPARg) (AID 2283801). The essentials: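 HepG2 cells transiently transfected with GAL4-UAS reporter units including a zebrafish PPARg–GAL4 chimera, dosed 24 h with 3 nM 6-alpha-fluorotestosterone present. Reporter mRNA quantified by RT-PCR, FAM labelling, HpaI digestion and capillary electrophoresis; induction versus DMSO.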

Test [11] deals with Nuclear receptor subfamily 1 group I member 2 (Mus musculus) (UniProt O54915). Nature of the test: ATG_mPXR_XSP1: Attagene TRANS-FACTORIAL Multi-Species (XSP1) HepG2 Assay for mouse Pregnane X Receptor (PXR) (AID 2283803). The method in brief:
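Transiently transfected HepG2 cells expressing a receptor-Gal4 chimera drive a GAL4-UAS reporter; 3 nM 6-alpha-fluorotestosterone included. Reporter mRNA read 24 h post-dose by RT-PCR and capillary electrophoresis; gain of signal relative to DMSO.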

In test [12] the test system is turtle Estrogen Receptor (ERa), gene 101933533. Description: ATG_trERa_XSP2: Attagene TRANS-FACTORIAL Multi-Species (XSP2) HepG2 Assay for turtle Estrogen Receptor (ERa) (AID 2283812).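 Also: human HepG2 liver cells transiently expressing turtle ERa-Gal4 chimeric receptor; actives raise reporter signal above DMSO so AC50 reflects agonist activity.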 The method in brief:
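HepG2 cells transiently transfected with GAL4-UAS reporter units expressing turtle ERa-Gal4 chimera. Reporter mRNA measured after 24 h dosing by RT-PCR, fluorescent labelling and capillary electrophoresis; gain of signal fitted versus DMSO.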

In test [13] the target is Estrogen receptor beta (Homo sapiens) (UniProt Q92731). Description: ATG_hERb_XSP2: Attagene TRANS-FACTORIAL Multi-Species (XSP2) HepG2 Assay for human Estrogen Receptor (ERb) (AID 2283813).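 Also: actives raise reporter mRNA above DMSO so AC50 reflects agonist induction.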 The method in brief:
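HepG2 cells transiently transfected with GAL4-UAS reporter units and chimeric human ERb-Gal4, 24 h exposure. Reporter mRNA quantified by RT-PCR with FAM labelling, HpaI digestion and capillary electrophoresis; gain of signal versus DMSO.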

Test [14] deals with zebrafish Estrogen Receptor (ER1), esr1 (gene 259252) (UniProt P57717). Nature of the test: ATG_zfER1_XSP2: Attagene TRANS-FACTORIAL Multi-Species (XSP2) HepG2 Assay for zebrafish Estrogen Receptor (ER1) (AID 2283816). The method in brief: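 HepG2 cells transiently transfected with a GAL4-UAS reporter and a chimeric zebrafish ER1-Gal4 construct, dosed 24 h. Reporter mRNA quantified by RT-PCR, labelling, HpaI digestion and capillary electrophoresis, relative to DMSO.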

For test [15], the target named is chicken Estrogen Receptor (ERa), ESR1 (gene 396099) (UniProt P06212). Nature of the test: ATG_chERa_XSP2: Attagene TRANS-FACTORIAL Multi-Species (XSP2) HepG2 Assay for chicken Estrogen Receptor (ERa) (AID 2283817).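 Also: actives raise reporter signal above DMSO so AC50 reflects ER activation.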 The method in brief: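 Transiently transfected HepG2 cells expressing chimeric chicken ERa-GAL4 reporter units, dosed 24 h with 3 nM 6-alpha-fluorotestosterone and 1.5 nM norgestrel present. Reporter mRNA measured by RT-PCR and capillary electrophoresis; gain-of-signal fitted relative to DMSO.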

Test [16] concerns zebrafish Estrogen Receptor (ER2a), gene 317734. Nature of the test: ATG_zfER2a_XSP2: Attagene TRANS-FACTORIAL Multi-Species (XSP2) HepG2 Assay for zebrafish Estrogen Receptor (ER2a) (AID 2283818).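 Also: hits raise reporter mRNA so AC50 reflects activation of zebrafish ER2a.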 The method in brief: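 HepG2 cells transiently transfected with GAL4-UAS reporter units and chimeric zebrafish ER2a-Gal4, exposed 24 h; medium contains 3 nM 6-alpha-fluorotestosterone and 1.5 nM norgestrel. Reporter mRNA quantified by RT-PCR, HpaI digestion, capillary electrophoresis; gain versus DMSO.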

Test [17] concerns frog Estrogen Receptor (ER), gene 398734. Description: ATG_frER1_XSP2: Attagene TRANS-FACTORIAL Multi-Species (XSP2) HepG2 Assay for frog Estrogen Receptor (ER) (AID 2283821).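 Also: hits raise reporter mRNA above DMSO baseline so potency means agonist or activator.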 The method in brief:
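HepG2 cells transiently transfected with GAL4-UAS reporter units expressing a chimeric frog ER-Gal4 protein; 24 h exposure. Reporter mRNA quantified by RT-PCR, fluorescent labelling and capillary electrophoresis; gain of signal fitted against DMSO baseline.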

Test [18] addresses GAL4 Transcription Factor (Internal Marker), GAL4 (gene 855828) (UniProt P04386). Description: ATG_GAL4_XSP2: Attagene TRANS-FACTORIAL Multi-Species (XSP2) HepG2 Assay for GAL4 Transcription Factor (Internal Marker) (AID 2283814).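 Also: GAL4 reporter mRNA background control in MRTU transfected cells not a receptor target.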 The method in brief: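 HepG2 cells transiently transfected with GAL4-UAS reporter units, stimulated with 3 nM 6-alpha-fluorotestosterone plus 1.5 nM norgestrel, dosed 24 h. Reporter mRNA by RT-PCR/capillary electrophoresis; gain-of-signal fit versus DMSO, background control.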

Test [19] relates to turtle Androgen Receptor (AR), gene 101947425. Description: ATG_trAR_XSP2: Attagene TRANS-FACTORIAL Multi-Species (XSP2) HepG2 Assay for turtle Androgen Receptor (AR) (AID 2283815). The method in brief: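 HepG2 cells transiently transfected with GAL4-UAS reporter units for chimeric NR-Gal4 receptors; 24 h dosing in presence of 3 nM 6-alpha-fluorotestosterone and 1.5 nM norgestrel. Reporter mRNA by RT-PCR and capillary electrophoresis, gain of signal versus DMSO.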

Test [20] relates to chicken Androgen Receptor (AR), gene 422165. Nature of the test: ATG_chAR_XSP2: Attagene TRANS-FACTORIAL Multi-Species (XSP2) HepG2 Assay for chicken Androgen Receptor (AR) (AID 2283819).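 Also: hits raise reporter mRNA above DMSO so potency is for activation.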 The method in brief: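 HepG2 cells transiently transfected with chicken AR–GAL4 chimeric reporter constructs, stimulated with 3 nM 6-alpha-fluorotestosterone plus 1.5 nM norgestrel, dosed 24 h. Reporter mRNA quantified by RT-PCR and capillary electrophoresis; gain of signal fitted versus DMSO.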

Inconclusive results are not listed. Calls of active or inactive are those of the source. The calls were made as follows: active = hit-call score of the fitted dose curve at least 0.9, where 1 is the maximum; inconclusive = response in the unintended direction; inactive = score below 0.9.

Sequence of zebrafish Thyroid Hormone Receptor beta (TRb), thrb (gene 30607) (Q9PVE4 whole entry, looked up, the tested form may be a part): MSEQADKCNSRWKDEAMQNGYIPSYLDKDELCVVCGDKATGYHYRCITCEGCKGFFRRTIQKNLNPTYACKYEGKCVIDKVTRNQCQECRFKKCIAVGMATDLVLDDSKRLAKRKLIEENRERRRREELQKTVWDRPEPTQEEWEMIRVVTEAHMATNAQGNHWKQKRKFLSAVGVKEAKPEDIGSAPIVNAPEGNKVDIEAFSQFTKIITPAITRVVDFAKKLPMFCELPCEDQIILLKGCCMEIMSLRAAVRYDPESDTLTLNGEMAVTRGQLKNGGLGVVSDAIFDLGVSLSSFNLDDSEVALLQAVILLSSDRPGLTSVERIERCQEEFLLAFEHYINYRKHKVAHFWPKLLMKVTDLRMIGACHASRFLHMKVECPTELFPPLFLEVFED
Sequence of frog Thyroid hormone Receptor alpha (TRa), thra-a (gene 397942) (P15204 whole entry, looked up, the tested form may be a part): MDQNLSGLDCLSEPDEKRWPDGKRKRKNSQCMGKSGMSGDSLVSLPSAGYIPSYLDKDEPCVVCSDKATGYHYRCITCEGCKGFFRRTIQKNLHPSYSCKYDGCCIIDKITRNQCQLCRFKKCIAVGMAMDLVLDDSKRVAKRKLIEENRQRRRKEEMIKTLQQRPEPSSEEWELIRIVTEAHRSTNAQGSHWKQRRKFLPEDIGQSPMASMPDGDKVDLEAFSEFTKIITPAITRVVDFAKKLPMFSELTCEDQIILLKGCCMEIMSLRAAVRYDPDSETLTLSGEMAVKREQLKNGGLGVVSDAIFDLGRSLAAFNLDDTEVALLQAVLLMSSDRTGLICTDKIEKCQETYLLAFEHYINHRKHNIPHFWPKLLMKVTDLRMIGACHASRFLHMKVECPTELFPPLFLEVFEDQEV
Sequence of mouse Peroxisome Proliferator-activated Receptor gamma (PPARg), Pparg (gene 19016) (P37238 whole entry, looked up, the tested form may be a part): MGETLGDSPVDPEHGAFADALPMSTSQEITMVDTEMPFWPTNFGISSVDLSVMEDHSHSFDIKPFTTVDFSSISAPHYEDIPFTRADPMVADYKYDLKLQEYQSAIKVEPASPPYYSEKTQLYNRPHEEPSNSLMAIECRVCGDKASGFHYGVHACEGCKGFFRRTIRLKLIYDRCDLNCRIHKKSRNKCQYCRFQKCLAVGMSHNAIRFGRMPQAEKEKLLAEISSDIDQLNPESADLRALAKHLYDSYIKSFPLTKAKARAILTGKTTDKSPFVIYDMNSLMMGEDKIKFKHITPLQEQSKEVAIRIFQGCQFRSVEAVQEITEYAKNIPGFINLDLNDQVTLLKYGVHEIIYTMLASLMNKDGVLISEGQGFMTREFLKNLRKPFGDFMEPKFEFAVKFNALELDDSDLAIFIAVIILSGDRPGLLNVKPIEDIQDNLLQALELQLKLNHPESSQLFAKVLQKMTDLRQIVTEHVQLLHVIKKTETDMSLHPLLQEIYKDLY
Sequence of human Thyroid hormone Receptor beta (TRb), THRB (gene 7068) (P10828 whole entry, looked up, the tested form may be a part): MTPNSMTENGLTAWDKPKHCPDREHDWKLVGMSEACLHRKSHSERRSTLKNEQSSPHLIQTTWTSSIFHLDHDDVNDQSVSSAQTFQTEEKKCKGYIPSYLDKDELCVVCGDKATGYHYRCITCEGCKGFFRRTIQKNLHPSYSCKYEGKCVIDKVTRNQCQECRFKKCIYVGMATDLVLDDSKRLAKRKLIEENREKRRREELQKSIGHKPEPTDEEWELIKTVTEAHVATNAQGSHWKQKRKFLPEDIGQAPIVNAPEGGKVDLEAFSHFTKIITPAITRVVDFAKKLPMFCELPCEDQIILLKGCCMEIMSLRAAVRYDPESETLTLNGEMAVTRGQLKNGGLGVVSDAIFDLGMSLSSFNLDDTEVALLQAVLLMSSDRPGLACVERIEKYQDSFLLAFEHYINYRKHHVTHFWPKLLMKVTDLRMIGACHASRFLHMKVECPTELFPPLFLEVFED
Sequence of human Thyroid hormone Receptor alpha (TRa), THRA (gene 7067) (P10827 whole entry, looked up, the tested form may be a part): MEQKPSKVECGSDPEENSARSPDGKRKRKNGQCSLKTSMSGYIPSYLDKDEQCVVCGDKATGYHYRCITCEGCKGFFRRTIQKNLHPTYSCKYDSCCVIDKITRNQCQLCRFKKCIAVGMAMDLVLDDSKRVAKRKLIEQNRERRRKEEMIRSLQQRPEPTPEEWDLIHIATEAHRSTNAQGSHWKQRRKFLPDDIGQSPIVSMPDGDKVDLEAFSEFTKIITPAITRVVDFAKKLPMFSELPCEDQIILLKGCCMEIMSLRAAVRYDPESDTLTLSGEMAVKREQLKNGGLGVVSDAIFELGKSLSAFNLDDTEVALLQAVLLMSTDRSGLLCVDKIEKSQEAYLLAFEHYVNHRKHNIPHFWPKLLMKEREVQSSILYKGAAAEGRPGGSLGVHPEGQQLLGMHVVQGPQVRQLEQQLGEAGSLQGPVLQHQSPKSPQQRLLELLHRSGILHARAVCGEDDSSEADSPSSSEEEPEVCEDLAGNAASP
Sequence of chicken Estrogen Receptor (ERa), ESR1 (gene 396099) (P06212 whole entry, looked up, the tested form may be a part): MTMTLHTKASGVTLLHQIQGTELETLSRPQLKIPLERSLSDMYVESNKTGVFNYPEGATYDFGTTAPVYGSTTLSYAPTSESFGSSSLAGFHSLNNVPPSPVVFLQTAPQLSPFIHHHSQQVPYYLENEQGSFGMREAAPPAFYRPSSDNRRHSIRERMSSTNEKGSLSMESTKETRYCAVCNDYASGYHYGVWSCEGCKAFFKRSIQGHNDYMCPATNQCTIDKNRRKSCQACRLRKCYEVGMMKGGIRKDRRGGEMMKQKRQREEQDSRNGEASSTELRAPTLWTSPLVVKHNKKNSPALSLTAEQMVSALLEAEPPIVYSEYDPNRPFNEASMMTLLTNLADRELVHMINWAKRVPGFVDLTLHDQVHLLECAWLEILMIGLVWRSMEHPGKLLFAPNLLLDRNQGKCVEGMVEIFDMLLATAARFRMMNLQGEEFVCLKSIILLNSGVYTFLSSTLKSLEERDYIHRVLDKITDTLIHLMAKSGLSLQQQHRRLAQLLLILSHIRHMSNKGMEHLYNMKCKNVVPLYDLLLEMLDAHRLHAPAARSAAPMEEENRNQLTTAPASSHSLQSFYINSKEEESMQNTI
Sequence of Estrogen receptor beta (Homo sapiens) (Q92731 whole entry, looked up, the tested form may be a part): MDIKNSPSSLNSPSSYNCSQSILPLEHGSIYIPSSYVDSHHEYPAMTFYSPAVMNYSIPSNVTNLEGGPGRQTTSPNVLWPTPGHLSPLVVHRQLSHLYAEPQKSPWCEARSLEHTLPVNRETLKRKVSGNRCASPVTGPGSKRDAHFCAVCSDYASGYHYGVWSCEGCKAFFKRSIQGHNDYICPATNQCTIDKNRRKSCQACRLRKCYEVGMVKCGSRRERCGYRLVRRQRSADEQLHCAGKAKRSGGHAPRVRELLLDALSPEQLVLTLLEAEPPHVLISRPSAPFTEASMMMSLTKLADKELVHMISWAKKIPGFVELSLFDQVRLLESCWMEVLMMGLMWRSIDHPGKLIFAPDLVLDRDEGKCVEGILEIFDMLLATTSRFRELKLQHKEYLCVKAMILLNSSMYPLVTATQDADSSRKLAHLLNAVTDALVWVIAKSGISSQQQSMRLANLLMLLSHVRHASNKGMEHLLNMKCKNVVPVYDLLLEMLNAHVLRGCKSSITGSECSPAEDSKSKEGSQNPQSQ
Sequence of zebrafish Thyroid Hormone Receptor alpha (TRa), thraa (gene 30670) (Q98867 whole entry, looked up, the tested form may be a part): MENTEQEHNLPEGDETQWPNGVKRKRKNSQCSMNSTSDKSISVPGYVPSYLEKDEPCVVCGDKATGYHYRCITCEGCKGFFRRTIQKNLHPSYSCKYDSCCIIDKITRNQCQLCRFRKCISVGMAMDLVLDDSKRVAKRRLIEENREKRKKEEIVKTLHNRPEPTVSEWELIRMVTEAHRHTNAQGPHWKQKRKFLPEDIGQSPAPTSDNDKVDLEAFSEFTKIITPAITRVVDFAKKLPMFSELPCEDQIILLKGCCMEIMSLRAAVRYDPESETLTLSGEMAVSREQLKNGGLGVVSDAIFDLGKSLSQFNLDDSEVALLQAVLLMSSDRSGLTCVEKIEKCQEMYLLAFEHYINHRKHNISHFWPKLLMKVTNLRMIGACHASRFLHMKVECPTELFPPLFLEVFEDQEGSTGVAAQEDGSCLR
Sequence of GAL4 Transcription Factor (Internal Marker), GAL4 (gene 855828) (P04386 whole entry, looked up, the tested form may be a part): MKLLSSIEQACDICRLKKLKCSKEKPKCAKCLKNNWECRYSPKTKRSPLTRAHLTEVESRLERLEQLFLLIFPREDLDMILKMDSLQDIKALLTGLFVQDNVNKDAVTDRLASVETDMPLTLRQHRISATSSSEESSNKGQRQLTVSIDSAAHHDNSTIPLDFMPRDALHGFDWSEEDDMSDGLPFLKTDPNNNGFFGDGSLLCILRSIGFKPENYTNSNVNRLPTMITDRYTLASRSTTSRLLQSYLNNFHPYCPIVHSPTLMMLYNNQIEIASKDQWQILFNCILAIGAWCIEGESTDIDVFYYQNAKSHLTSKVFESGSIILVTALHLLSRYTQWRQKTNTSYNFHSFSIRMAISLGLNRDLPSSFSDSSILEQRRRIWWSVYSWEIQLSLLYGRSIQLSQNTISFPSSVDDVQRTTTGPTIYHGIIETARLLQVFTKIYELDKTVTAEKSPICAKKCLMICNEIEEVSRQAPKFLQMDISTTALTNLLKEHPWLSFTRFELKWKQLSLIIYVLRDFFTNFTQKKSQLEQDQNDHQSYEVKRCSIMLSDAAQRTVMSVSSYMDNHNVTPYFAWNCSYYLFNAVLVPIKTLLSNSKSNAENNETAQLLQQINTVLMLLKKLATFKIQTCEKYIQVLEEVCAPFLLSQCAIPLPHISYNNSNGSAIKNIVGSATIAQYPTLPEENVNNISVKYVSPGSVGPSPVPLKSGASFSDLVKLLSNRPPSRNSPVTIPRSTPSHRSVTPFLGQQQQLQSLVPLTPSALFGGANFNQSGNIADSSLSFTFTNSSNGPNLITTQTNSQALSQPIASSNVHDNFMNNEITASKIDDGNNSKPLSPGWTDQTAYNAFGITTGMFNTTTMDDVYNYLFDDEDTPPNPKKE

The term AC50 denotes the concentration giving half of the maximal activity seen. Regarding `CCN(CC)C(=S)SSC(=S)N(CC)CC`, the compound was classed as inactive in test [1], in test [2], in test [3], in test [4], in test [5] and in [6]. Moreover, the result in test [7] and in test [9] was inactive. Further, the concentration at half-maximal activity (AC50) in test [8] is 30.8 µM (active).
`CC(C)C(=O)Nc1ccc([N+](=O)[O-])c(C(F)(F)F)c1`: the result in test [10], in test [8], in test [9], in [12], in [13] and in [14] was inactive. Moreover, the compound was called inactive in test [15] and in [16]. In addition, the AC50 was 27.1 µM (active) in [1]; 27.4 µM (active) in [11]; 63.9 µM (active) in [2]; 29 µM (active) in [3]; 22.7 µM (active) in test [4]; 18.3 µM (active) in test [5]. Also, the AC50 is 100 µM (active) in test [6], 40.2 µM (active) in [7] and 26.3 µM (active) in test [17].
`C=CCc1cc(S(=O)(=O)c2ccc(O)c(CC=C)c2)ccc1O`: the call in [10], in [2], in test [3], in [6], in test [7] and in [9] was inactive. Besides, the call in [13], in test [18], in test [19] and in test [16] was inactive. In addition, the AC50 is 3.63 µM (active) in test [1]; 100 µM (active) in [4]; 160 µM (active) in test [8]; 8.75 µM (active) in [12]; 3.5 µM (active) in test [15]; 8.4 µM (active) in test [20]. In test [17], the AC50 was 8.79 µM (active).
